Tests used:
[1] = target: Sphingosine kinase 1 (Homo sapiens) (UniProt Q9NYA1); settings: at 1 µM;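 note: mean SPHK1 inhibition value reported from the GSK PKIS kinase panel screen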
[2] = target: T1, Sphingosine kinase 2 (Homo sapiens) (UniProt Q9NRA0); settings: at 0.1 µM
T1 sequence (whole entry): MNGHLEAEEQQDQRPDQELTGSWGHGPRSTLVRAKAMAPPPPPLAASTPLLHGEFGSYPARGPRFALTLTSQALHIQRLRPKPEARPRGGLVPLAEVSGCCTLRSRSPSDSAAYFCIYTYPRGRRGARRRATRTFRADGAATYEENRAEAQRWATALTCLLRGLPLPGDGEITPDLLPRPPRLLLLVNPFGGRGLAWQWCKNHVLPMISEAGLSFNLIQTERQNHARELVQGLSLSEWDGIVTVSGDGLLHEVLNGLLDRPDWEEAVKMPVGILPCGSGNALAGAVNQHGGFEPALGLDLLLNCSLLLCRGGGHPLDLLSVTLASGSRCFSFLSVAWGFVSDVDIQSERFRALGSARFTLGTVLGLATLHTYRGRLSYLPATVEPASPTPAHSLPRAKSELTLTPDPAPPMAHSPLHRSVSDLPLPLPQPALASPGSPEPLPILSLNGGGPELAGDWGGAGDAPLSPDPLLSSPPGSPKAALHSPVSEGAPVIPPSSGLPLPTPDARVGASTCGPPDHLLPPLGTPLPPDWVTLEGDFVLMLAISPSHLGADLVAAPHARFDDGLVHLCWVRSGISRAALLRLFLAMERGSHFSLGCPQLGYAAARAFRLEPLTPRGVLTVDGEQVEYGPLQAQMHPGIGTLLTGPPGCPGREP

[3] = target: T1, Sphingosine kinase 2 (Homo sapiens); settings: at 1 µM
[4] = target: Casein kinase II subunit alpha (Homo sapiens) (UniProt P68400); settings: at 0.1 µM
[5] = target: Casein kinase II subunit alpha (Homo sapiens) (UniProt P68400); settings: at 1 µM
[6] = target: T2, Inhibitor of nuclear factor kappa-B kinase subunit alpha (Homo sapiens) (UniProt O15111); settings: at 0.1 µM
T2 sequence (whole entry): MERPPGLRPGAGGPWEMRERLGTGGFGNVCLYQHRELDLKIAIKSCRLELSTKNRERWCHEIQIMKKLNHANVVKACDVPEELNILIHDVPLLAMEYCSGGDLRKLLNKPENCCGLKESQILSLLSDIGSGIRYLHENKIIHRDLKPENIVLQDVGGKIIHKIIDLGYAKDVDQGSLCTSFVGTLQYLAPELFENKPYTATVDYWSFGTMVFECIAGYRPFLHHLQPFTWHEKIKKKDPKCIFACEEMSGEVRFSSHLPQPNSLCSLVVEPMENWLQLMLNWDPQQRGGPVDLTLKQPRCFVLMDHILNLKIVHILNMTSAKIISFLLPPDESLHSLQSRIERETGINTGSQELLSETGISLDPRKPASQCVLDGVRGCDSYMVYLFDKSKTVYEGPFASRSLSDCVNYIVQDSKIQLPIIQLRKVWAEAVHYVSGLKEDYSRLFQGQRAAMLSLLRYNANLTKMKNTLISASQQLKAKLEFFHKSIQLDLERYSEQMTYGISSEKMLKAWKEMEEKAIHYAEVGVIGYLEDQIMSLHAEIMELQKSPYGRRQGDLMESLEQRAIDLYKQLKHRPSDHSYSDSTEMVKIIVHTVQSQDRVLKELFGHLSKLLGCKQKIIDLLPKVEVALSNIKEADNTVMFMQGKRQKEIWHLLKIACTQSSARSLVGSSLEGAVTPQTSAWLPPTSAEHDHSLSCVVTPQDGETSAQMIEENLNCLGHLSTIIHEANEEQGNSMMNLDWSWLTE

[7] = target: T2, Inhibitor of nuclear factor kappa-B kinase subunit alpha (Homo sapiens); settings: at 1 µM
[8] = target: T3, Inhibitor of nuclear factor kappa-B kinase subunit beta (Homo sapiens) (UniProt O14920); settings: at 0.1 µM
T3 sequence (whole entry): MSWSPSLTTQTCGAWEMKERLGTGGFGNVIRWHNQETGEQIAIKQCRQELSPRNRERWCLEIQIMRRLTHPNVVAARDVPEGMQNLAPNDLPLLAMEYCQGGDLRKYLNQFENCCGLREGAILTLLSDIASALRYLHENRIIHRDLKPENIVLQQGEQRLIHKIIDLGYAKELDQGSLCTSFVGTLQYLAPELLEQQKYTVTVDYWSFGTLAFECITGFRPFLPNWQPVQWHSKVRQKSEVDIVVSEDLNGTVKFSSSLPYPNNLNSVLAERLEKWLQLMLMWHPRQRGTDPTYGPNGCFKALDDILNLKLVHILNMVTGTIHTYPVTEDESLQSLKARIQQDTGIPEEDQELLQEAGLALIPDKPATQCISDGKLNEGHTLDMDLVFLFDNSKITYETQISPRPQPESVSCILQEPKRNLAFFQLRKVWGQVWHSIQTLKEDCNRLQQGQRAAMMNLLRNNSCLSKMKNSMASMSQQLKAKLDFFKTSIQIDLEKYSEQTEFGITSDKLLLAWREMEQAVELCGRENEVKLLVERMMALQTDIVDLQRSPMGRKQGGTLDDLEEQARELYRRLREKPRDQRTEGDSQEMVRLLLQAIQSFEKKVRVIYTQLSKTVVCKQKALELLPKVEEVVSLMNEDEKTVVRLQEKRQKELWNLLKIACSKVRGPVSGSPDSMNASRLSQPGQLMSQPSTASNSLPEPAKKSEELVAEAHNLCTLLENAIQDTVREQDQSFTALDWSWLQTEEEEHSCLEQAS

[9] = target: T3, Inhibitor of nuclear factor kappa-B kinase subunit beta (Homo sapiens); settings: at 1 µM
[10] = target: T4, Inhibitor of nuclear factor kappa-B kinase subunit epsilon (Homo sapiens) (UniProt Q14164); settings: at 0.1 µM
T4 sequence (whole entry): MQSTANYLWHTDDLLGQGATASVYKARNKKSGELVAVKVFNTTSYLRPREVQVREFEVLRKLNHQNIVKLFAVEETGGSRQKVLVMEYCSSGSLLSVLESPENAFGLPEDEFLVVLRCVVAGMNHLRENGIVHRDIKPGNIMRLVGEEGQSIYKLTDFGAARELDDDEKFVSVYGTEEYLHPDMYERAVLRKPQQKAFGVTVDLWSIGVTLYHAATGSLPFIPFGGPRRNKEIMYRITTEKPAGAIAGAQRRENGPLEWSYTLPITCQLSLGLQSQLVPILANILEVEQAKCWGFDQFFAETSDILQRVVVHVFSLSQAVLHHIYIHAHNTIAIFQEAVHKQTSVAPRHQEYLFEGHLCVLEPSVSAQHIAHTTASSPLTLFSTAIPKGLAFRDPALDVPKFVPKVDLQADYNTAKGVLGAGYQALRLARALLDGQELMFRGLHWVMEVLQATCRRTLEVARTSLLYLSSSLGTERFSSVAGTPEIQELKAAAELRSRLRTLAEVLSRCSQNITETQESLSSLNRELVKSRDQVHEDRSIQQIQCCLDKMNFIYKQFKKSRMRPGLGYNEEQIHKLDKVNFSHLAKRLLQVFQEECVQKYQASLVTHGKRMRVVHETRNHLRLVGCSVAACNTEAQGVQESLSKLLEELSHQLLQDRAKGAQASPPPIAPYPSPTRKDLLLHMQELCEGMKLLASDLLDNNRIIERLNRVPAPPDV

[11] = target: T4, Inhibitor of nuclear factor kappa-B kinase subunit epsilon (Homo sapiens); settings: at 1 µM
[12] = target: T5, Serine/threonine-protein kinase Nek1 (Homo sapiens) (UniProt Q96PY6); settings: at 0.1 µM
T5 sequence (whole entry): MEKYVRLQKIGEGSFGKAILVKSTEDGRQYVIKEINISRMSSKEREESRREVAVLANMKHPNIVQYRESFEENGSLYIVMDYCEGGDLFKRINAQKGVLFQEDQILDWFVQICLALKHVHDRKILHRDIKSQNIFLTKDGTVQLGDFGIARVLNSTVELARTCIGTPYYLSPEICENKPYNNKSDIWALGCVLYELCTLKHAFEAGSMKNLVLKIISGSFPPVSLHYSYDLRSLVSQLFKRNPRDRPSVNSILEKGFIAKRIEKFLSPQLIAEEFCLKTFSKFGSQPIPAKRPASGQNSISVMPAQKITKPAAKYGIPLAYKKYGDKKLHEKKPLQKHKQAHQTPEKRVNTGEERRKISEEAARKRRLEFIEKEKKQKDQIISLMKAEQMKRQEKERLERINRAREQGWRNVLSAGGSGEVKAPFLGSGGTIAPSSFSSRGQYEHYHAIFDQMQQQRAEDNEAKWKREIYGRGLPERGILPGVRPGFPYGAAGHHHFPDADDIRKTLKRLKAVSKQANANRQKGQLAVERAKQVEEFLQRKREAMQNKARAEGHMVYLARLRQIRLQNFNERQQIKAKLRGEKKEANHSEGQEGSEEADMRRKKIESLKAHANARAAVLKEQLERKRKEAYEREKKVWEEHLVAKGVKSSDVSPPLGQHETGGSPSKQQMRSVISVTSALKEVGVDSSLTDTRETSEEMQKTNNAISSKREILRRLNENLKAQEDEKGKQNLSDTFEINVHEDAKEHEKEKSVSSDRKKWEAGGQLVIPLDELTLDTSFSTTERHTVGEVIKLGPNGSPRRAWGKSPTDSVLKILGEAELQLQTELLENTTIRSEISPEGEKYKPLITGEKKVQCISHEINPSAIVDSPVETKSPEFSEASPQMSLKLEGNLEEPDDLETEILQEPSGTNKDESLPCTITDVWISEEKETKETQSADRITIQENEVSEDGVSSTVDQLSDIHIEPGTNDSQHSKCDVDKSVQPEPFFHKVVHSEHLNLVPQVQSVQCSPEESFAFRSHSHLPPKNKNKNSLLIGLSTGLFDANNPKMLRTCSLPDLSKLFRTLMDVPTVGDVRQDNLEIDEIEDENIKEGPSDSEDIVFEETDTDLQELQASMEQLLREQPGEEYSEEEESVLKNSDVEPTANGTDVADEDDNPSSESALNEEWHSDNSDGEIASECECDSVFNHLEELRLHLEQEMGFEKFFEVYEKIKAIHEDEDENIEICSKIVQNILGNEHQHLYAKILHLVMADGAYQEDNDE

[13] = target: T5, Serine/threonine-protein kinase Nek1 (Homo sapiens); settings: at 1 µM
[14] = target: T6, Serine/threonine-protein kinase Nek2 (Homo sapiens) (UniProt P51955); settings: at 0.1 µM
T6 sequence (whole entry): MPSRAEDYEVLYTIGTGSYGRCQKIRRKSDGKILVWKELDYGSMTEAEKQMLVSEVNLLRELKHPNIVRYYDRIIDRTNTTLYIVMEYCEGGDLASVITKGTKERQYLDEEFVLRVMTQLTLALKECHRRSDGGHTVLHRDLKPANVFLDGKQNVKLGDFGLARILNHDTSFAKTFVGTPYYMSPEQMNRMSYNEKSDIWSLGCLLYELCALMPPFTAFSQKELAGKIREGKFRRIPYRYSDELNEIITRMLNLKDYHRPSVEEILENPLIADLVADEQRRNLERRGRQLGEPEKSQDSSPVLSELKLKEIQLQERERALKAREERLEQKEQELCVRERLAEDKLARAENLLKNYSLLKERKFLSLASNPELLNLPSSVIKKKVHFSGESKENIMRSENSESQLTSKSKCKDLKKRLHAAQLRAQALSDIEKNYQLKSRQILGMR

[15] = target: T6, Serine/threonine-protein kinase Nek2 (Homo sapiens); settings: at 1 µM
[16] = target: Serine/threonine-protein kinase Nek6 (Homo sapiens) (UniProt Q9HC98); settings: at 0.1 µM
[17] = target: Serine/threonine-protein kinase Nek6 (Homo sapiens) (UniProt Q9HC98); settings: at 1 µM
[18] = target: Serine/threonine-protein kinase Nek7 (Homo sapiens) (UniProt Q8TDX7); settings: at 0.1 µM
[19] = target: Serine/threonine-protein kinase Nek7 (Homo sapiens) (UniProt Q8TDX7); settings: at 1 µM
[20] = target: T7, Serine/threonine-protein kinase Nek9 (Homo sapiens) (UniProt Q8TD19); settings: at 0.1 µM;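 note: reported value is the mean percent inhibition of NEK9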
T7 sequence (whole entry): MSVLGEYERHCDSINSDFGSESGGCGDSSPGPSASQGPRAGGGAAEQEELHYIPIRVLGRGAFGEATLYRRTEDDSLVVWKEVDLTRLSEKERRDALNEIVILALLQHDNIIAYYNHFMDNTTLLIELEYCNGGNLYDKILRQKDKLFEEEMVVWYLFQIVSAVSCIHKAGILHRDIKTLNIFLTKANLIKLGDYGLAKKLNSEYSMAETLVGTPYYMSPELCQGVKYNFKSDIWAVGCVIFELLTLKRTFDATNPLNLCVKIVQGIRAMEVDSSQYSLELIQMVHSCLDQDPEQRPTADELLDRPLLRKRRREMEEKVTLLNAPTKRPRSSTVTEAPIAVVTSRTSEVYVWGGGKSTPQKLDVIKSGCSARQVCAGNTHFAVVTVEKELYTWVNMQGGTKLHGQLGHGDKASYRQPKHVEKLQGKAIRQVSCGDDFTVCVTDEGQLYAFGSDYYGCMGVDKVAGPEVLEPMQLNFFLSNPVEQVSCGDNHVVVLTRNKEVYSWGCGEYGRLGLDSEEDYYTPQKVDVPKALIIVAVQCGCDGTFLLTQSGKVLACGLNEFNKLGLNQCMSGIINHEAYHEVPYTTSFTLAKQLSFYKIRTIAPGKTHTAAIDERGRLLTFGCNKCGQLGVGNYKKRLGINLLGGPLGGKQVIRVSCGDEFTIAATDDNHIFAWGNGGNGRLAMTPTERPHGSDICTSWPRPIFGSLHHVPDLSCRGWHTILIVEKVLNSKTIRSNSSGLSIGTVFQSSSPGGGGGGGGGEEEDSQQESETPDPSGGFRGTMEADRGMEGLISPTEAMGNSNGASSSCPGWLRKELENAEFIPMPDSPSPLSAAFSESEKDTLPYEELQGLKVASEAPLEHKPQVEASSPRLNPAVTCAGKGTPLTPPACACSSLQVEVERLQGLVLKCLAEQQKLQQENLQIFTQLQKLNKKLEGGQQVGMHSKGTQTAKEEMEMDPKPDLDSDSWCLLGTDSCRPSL

Sequence of Casein kinase II subunit alpha (Homo sapiens) (P68400 whole entry, looked up): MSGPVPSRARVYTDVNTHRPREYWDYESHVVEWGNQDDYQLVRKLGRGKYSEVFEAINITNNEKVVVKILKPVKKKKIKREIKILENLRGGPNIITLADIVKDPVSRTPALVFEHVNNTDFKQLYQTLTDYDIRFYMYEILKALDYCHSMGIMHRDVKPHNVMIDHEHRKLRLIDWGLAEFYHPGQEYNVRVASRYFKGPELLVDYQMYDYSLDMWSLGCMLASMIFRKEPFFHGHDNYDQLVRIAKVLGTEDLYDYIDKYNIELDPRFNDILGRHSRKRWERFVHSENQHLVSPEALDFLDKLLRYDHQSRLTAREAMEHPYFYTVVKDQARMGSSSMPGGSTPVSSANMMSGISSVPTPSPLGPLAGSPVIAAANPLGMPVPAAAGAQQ
Sequence of Serine/threonine-protein kinase Nek7 (Homo sapiens) (Q8TDX7 whole entry, looked up): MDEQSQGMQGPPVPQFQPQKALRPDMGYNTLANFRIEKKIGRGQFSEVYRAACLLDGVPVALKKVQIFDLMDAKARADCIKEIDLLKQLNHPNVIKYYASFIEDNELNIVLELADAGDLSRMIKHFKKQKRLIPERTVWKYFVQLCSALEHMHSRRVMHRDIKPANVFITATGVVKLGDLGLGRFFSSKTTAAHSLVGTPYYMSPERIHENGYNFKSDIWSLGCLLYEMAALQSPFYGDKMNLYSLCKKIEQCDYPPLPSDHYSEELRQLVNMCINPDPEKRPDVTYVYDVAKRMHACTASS
Sequence of Serine/threonine-protein kinase Nek6 (Homo sapiens) (Q9HC98 whole entry): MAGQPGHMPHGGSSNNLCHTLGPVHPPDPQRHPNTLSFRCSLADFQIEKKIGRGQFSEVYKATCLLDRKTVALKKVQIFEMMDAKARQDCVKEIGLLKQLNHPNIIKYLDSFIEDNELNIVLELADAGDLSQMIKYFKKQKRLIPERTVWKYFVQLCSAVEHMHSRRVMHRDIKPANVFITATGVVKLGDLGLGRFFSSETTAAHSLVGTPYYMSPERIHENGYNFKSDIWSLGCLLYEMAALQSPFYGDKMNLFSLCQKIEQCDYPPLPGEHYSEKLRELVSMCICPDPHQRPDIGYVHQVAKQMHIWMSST
Sequence of Sphingosine kinase 1 (Homo sapiens) (Q9NYA1 whole entry): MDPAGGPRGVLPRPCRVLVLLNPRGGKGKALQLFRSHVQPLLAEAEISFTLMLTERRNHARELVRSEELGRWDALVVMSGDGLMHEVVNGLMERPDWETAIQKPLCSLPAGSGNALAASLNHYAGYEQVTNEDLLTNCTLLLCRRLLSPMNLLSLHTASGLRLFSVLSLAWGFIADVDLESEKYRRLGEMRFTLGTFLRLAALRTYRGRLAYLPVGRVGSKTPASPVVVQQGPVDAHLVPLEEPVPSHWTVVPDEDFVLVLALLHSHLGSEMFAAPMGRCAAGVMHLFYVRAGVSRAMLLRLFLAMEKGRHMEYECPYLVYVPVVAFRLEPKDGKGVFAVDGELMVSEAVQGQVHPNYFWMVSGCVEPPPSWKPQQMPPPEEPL

Compound | inhibition [1] | inhibition [2] | inhibition [3] | inhibition [4] | inhibition [5] | inhibition [6] | inhibition [7] | inhibition [8] | inhibition [9] | inhibition [10] | inhibition [11] | inhibition [12] | inhibition [13] | inhibition [14] | inhibition [15] | inhibition [16] | inhibition [17] | inhibition [18] | inhibition [19] | inhibition [20]
COc1cc2ncn(-c3cc(O[C@@H](C)c4ccccc4Cl)c(C(N)=O)s3)c2cc1OC | -1.61% | -0.7% | 0% | 6.99% | 3.34% | 4.16% | 8.5% | 6.47% | 4.88% | 5.3% | 7.74% | 4.69% | 19.3% | 5.52% | 10.4% | 1.03% | 0.67% | 3.47% | 4.57% | 7.99%
Cn1cc(C=C2C(=O)Nc3cccnc32)c2ccccc21 | 8.29% | -4.3% | -0.04% | 1.08% | 6.39% | 5.69% | -0.33% | 2.27% | 1.05% | 3.13% |  | 2.09% | 1.05% | 2.65% | 2.9% | 3.82% | -1.86% | 3.8% | 4.49% | 2.88%

Reference: ChEMBL document CHEMBL1961873, “Compounds: GSK PKIS; Assays: Nanosyn kinase panel” (2012)
